Source: PubChem
HTT ATP protect – Huntington cell model cytoprotection by ATP luminescence | Potency, µM (titrated, usually from 56.4 µM), for inactives: cytoprotection (ATP increase), usual class: activators | 230,000 tested, 0.14% active | PC12 HTT-Q103 induced, cytoprotection, ATP luminescence, 40 h; further: % of control where 0% means no effect; nearly all actives have a fitted effect of over 45% in size
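PC12 cells stably carrying ecdysone-inducible Htt exon 1 (Q103)–GFP were induced with 100 nM tebufenozide (final) alongside library compounds in a dose series. Cytoprotection was scored as retained ATP by ATPlite luminescence.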
Lamin A splicing – changes lamin A minigene splicing in HeLa cells; Potency, µM (series often up to 46.1 µM), for inactives: at the top dose ratio change, negative = inhibition, hits mostly inhibitors; AID 1487; HeLa LMNA splicing GFP/RFP minigene ratio, 48 h; 200,000 tested, 0.01% active; active means well fitted inhibition curve with a large enough effect in the signal ratio, with a control signal flat, not every such curve was filed as active; inconclusive means small, poorly fitted or top-dose-only effect, or effect the other way, or a change in a side signal; the % refers to the signal ratio; further: on the % scale 0 is the no-effect control and ±100 the full control effect
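S3 HeLa cells stably expressing lamin A-EGFP splicing minigene plus DsRed2, 600 cells/well, 48 h compound exposure at 37C. Laser-scanning cytometry; analysed as GFP (500-530 nm)/RFP (575-640 nm) total intensity ratio; 0.5% DMSO vehicle.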
HPGD inh – HPGD (human) dehydrogenase inhibition. purified HPGD, NADH fluorescence kinetic, PGE2 substrate. Potency, µM, without a hit: at the highest dose activity change, negative = inhibition, most hits filed as inhibitors. 150,000 tested, 4.3% active. AID 894; active means well fitted inhibition curve with a large enough effect, not every such curve was filed as active; inconclusive means small, poorly fitted or top-dose-only effect, or another doubt; inactive means no such curve, though single readings can be large or run the other way; further: on the % scale 0 is the no-effect control and ±100 the full control effect
Target sequence (P15428 whole entry, looked up): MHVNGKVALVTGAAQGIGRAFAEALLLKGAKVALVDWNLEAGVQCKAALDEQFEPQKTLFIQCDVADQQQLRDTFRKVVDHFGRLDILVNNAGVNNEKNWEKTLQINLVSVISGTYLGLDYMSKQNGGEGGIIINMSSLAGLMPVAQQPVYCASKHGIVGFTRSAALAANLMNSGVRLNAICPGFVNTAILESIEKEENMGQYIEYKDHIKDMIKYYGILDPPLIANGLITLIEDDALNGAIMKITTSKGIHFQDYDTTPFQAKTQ
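NADH formation kinetics: reaction with 30 uM PGE2 and 1 mM NAD+ (final), 20 nM enzyme, Tris-HCl pH 8 with Tween 20, after 15 min compound preincubation at room temperature. Fluorescence change, last versus first of five reads.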
Luc counter – blocks Kinase-Glo luciferase, a counter-screen artifact | Q27757 | AID 1379 | Potency, µM (titrated, usually from 38.3 µM), for the others: at the highest dose activity change, negative = inhibition, hits mostly inhibitors | 200,000 tested, 0.28% active | Kinase-Glo luciferase, ATP luminescence, 8 min; further: on the % scale 0 is the no-effect control and ±100 the full control effect; nearly all actives have a fitted effect of over 60% in size
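Compounds were added to a substrate mix at pH 7.2 (50 mM imidazole, 10 uM ATP, within the enzyme's linear range), followed by Kinase-Glo detection reagent; luminescence was measured after 8 minutes at ambient temperature.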
HTT aggregate – inhibitors of mutant huntingtin aggregate formation in PC12 cells | Potency, µM (highest dose often 46.1 µM), for inactives: top-dose activity change, negative = inhibition, actives largely listed as inhibitors | PC12 HttQ103-GFP aggregates, Acumen cytometry, 40 h | 220,000 tested, 1.1% active; further: on the % scale 0 is the no-effect control and ±100 the full control effect; nearly all actives have a fitted effect of over 60% in size
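Using laser scanning cytometry, GFP-positive aggregates were counted after lysis of PC12 cells induced with 100 nM tebufenozide to express HTT exon 1 Q103–GFP. Compounds were tested in titration.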
ALDH1A1 inh – ALDH1A1 (human) enzyme inhibition; Potency, µM (series often up to 75.3 µM), for inactives: at the top dose activity, negative = inhibition, actives largely listed as inhibitors; Purified ALDH1A1, NADH fluorescence, propionaldehyde substrate; AID 1030; 220,000 tested, 7.3% active; active means well fitted inhibition curve with a large enough effect, not every such curve was filed as active; inconclusive means small, poorly fitted or top-dose-only effect, or another doubt; inactive means no such curve, though single readings can be large or run the other way;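 further: plate controls were no enzyme wells and a reference inhibitor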
Target sequence (P00352 whole entry, looked up): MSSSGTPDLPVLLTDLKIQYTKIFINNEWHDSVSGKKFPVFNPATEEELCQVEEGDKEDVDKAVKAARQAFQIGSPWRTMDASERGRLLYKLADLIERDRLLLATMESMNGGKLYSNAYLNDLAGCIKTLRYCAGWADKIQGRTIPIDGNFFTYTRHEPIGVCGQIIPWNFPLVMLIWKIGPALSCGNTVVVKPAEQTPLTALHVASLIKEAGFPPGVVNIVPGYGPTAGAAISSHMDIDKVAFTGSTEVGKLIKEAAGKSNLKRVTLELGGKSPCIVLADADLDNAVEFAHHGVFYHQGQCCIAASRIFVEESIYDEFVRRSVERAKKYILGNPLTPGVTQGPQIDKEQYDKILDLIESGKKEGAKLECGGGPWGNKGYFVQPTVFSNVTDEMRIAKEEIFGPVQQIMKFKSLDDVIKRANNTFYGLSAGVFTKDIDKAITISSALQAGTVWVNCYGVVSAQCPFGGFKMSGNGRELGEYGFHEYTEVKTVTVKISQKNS
* marks the source's active call; other numbers are inactive results; ? = inconclusive; . = no result shown; [ ] = remark or other dose. A selection: hits, their analogues and other compounds. The true share with any hit is near 9%. Unless noted, the call rests on the fitted dose curve; in most records, active means well fitted curve in the direction sought with a large enough effect; inconclusive means small, poorly fitted or top-dose-only effect, or another doubt; inactive means no such curve, though single readings can be large; an effect the other way counts as inactive or inconclusive. Potency means the concentration at half of the fitted maximal effect.

SMILES	HTT ATP protect	Lamin A splicing	HPGD inh	Luc counter	HTT aggregate	ALDH1A1 inh
CN(C)c1ccc(NC2=C(Cl)C(=O)c3ccccc3C2=O)cc1	-23%[10 µM]	?	14µM*	-14%	14µM*	?
CC(C)Cn1[nH]c2c3c(ccc2c1=O)C(=O)c1ccccc1C3=O	-70%	-10%	2µM*	-14%	22µM*	?
O=C(O)c1ccc(Nc2nc3c(s2)CCCC3)cc1	-41%	-20%[9.22 µM]	.	-4%	15%[9.22 µM]	-2%
O=c1[nH]c(/C(=N\O)c2ccccc2)no1	15%	14%	?	1%	-9%	24µM*
COc1ccc(NC(=O)Nc2cccc(F)c2)c(OC)c1	.	.	.	1%	1%	0%
COc1cc2c(C(=O)N3CCN(Cc4ccc5c(c4)OCO5)CC3)cn(C)c(=O)c2cc1OC	2%[10 µM]	-2%	-13%	2%	-3%	2.5µM*
Cc1ccsc1C(=O)N/N=C/c1ccc2c(c1)OCO2	2%[10 µM]	13%	?	2µM*	13%	0%
CCn1c(C)c(C(C)=O)c(N2CCN(c3ccccc3)CC2)nc1=S	16%	0%	-9%	1%	-9%	11µM*
Cc1cc2cc(CNC(=O)c3ccc4c(c3)OCO4)ccc2[nH]1	-13%	?	20µM*	-2%	-23%	35µM*
COc1ccc(OCc2ccc(C(=O)N3CCOCC3)cc2)cc1	0%[10 µM]	-16%	7.9µM*	-19%	20%	-6%
O=C1CCC(=O)N1OCCCCOc1ccccc1	15%[10 µM]	-5%	-7%	0%	1%	-1%
Nc1c(Nc2ccccc2)c2ccccc2oc1=O	-1%[10 µM]	-7%	-22%	-3%	-17%	5%
O=C(c1ccc2c(c1)OCO2)C1CCCN(C(=O)NCc2ccccc2)C1 (centres undefined)	17%[10 µM]	?	.	2%	-17%[9.22 µM]	-8%
NNc1cc(C(=O)O)ccc1Cl	30%[10 µM]	16%[46 µM]	.	.	-7%[9.22 µM]	22µM*
O=C(COc1cc(F)ccc1[N+](=O)[O-])Nc1cccc(Br)c1	4%[10 µM]	1%[46 µM]	.	0%	7%	1%
O=S(=O)(Nc1ccc(S(=O)(=O)N2CCCCCC2)cc1)c1cccs1	10%	9%	-9%	-1%	-28%	?
CN1CCN(c2cc(N3CCc4ccccc4C3)c(F)cc2[N+](=O)[O-])CC1	-28%[10 µM]	?	-11%	4%	-22%	-4%
N/C(=N/OC(=O)c1cccc([N+](=O)[O-])c1)c1cccc([N+](=O)[O-])c1	.	-4%[46 µM]	.	-10%	.	9%
O=C(COC(=O)Cn1cnc2ccccc21)NCCc1ccc(Cl)cc1	4%	3%	-9%	-4%	8%	13µM*
O=C(CCCCCNC(=O)c1ccccc1)N/N=C/c1ccc(O)cc1O	10%[10 µM]	-4%	28µM*	2%	-31%	6%
CCCC1CC(C)(/C(C)=N\NC(N)=S)OC1=O (centres undefined)	29%[10 µM]	-3%[46 µM]	.	1%	18%[9.22 µM]	-5%
COc1ccc(S(=O)(=O)n2nc(-c3ccc(Cl)cc3)cc2N)cc1OC	-66%	-19%	-19%	0%	?	89µM*
Cc1sc(NC(=O)c2cc(-c3ccc(Cl)cc3)nc3ccccc23)c(C(N)=O)c1C	-54%	?	13µM*	0%	25%	25µM*
CSc1nsc(/C=C/Nc2ccc(F)cc2F)c1C#N	-22%	?	.	4%	1%	8.9µM*
O=S(=O)(c1cc(Cl)ccc1Cl)N1CCCC1	11%[10 µM]	26%	-15%	2%	-10%	0.089µM*
SMILES	HTT ATP protect	Lamin A splicing	HPGD inh	Luc counter	HTT aggregate	ALDH1A1 inh
Cn1cc(-c2nnnn2-c2ccccc2)c(=O)c2ccccc21	1%	8%	-12%	-1%	10%	7.1µM*
O=S(=O)(Nc1ccc(Cc2ccncc2)cc1)N1CCCC1	-4%	-9%	25µM*	0%	-17%	3%
O=C(Cc1cccs1)N1CCN=C1SCc1ccc(F)cc1	-28%	.	.	-1%	-8%	?
O=C(Nc1ccc(Oc2ccccc2)cc1)C1CCN(c2c3c(nc4ncnn24)CCC3)CC1	-66%	?	-15%	1%	8.9µM*	?
CCCCCC(=O)N1CC2(CC(c3cccc(NC(=O)c4ccccc4)c3)=NO2)C[C@@H]1C(N)=O (some centres undefined)	-20%	4%	0%	-2%	27%	-8%
Cc1cnc(C(=O)Nc2ccccc2-n2cccc2)cn1	10%[1.9 µM]	6%	-11%	-4%	4%	16µM*
CC1(C)C(=O)Nc2ccccc2N1C(=O)Cn1ncc(Cl)c(Cl)c1=O	-17%[10 µM]	.	.	.	13%[9.22 µM]	1.1µM*
O=C(N/N=C/c1cccnc1)c1cccc(S(=O)(=O)N2CCCC2)c1	-2%[10 µM]	4%[46 µM]	.	0%	6%	8%
O=C(NNc1ccccc1[N+](=O)[O-])Nc1ccccc1	20%	-7%	-13%	-5%	-1%	?
COc1ccc(-n2nnnc2SCc2nc3ccccc3s2)cc1	-35%	-12%	?	-7%	-27%	?
Cc1ccc(S(=O)(=O)CC(N)=O)cc1	11%	1%	0%	-2%	13%	16%
CN(c1ccccc1)S(=O)(=O)c1ccc(NC(=S)NC(=O)C2CC2)cc1	9%[10 µM]	?	-7%	-4%	6%	?
Cc1ccccc1-c1nnc(SCc2ccccc2F)o1	-17%	?	16µM*	-10%	15%	-12%
COC(=O)c1c(NC(C)=O)sc2c1CCCC2	-19%[10 µM]	2%	-23%	0%	4%	25µM*
CN(C)CCCNC(=O)c1ccc(=O)[nH]n1	-13%[10 µM]	.	.	.	18%[9.22 µM]	.
O=C(CSc1nc2ccccc2c(=O)n1-c1ccc(SC(F)F)cc1)Nc1ccc(N2CCOCC2)cc1	-37%	.	.	1%	-8%[9.22 µM]	10µM*
CCOC(=O)c1cc(C)n(CCc2ccccc2)c1C	-7%	-6%	-11%	2%	-23%	-13%
O=C1OCC2OC(O)C(O)C(O)C2OC(=O)c2cc(O)c(O)c(O)c2-c2c(O)c(O)c3oc(=O)c4c(c(O)c(O)c5oc(=O)c2c3c54)-c2c1cc(O)c(O)c2O (centres undefined)	3%[10 µM]	.	.	.	-25%[9.22 µM]	.
CCN(CC)C(=O)C1=C(C)NC(=S)NC1c1cccs1 (centres undefined)	.	.	.	0%	21%	?
COc1cc(CC(=O)OCC(=O)Nc2sccc2C(N)=O)cc(OC)c1OC	33%[10 µM]	?	.	5%	20%	?
